IL-1B inflam inh – qHTS for Inhibitors of Inflammasome Signaling: IL-1-beta AlphaLISA Primary Screen; 4.7% of 360,000 active; activity change, % at 57.5 µM; THP-1 LPS/ATP IL-1B secretion, AlphaLISA, 16 h; active compounds read low; in the data active means activity change below about -50%; inconclusive means mostly about -30% to -49%
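THP-1 cells pretreated 1 hr with compounds (up to 57.5 uM final), then stimulated with LPS (250 ng/mL final) plus ATP (1.25 mM final); secreted IL-1B measured by AlphaLISA after 16 hr, decreased signal indicating inhibition.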
TDP1 cell noCPT – qHTS for Inhibitors of human tyrosyl-DNA phosphodiesterase 1 (TDP1): qHTS in cells in absence of CPT; Potency, µM (top dose mostly 46.2 µM), for the others: top-dose activity change, negative = growth inhibition, most hits filed as inhibitors; 15% of 420,000 active; AID 686978, 2013; DT40 Tdp1-/- hTDP1 cells, no CPT, ATP luminescence, 48 h; further: potency means the concentration at half of the fitted maximal effect; nearly all actives have a fitted effect of over 55% in size
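Camptothecin absent (DMSO only). Human TDP1-complemented DT40 knockout cells, 400 cells/well, 37 °C for minimum 48 hr; ATP measured via CellTiter-Glo, 30 min dark incubation, luminescence.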
HT1080NT lethal – qHTS for induction of synthetic lethality in tumor cells producing 2HG: qHTS for the HT-1080-NT fibrosarcoma cell line; HT-1080-NT fibrosarcoma viability, CellTiter-Glo ATP luminescence, 48 h; Potency, µM (top dose mostly 46.1 µM), inactives show at the top dose activity, negative = less viability, usual class: cytotoxic; 1.6% of 360,000 active;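 further: NT is the 2HG producing partner of a matched IDH1 knockdown line; potency means the concentration at half of the fitted maximal effect; 0% = DMSO-treated cells and -100% = media-only wells without cells; nearly all actives have a fitted effect of over 55% in size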
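A 48-hour cytotoxicity screen used HT-1080-NT cells plated 2 hours before compound delivery. ATP-based CellTiter-Glo luminescence measured viability, normalized to DMSO and no-cell controls.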
HT1080 IDH1KD tx – qHTS for induction of synthetic lethality in tumor cells producing 2HG: qHTS for the HT-1080-IDH1KD cell line; Potency, µM (top dose mostly 46.1 µM), for the others: at the top dose activity, negative = toxicity, most hits filed as cytotoxic; AID 686971, 2013; 2% of 360,000 active; HT-1080 IDH1 knockdown viability, ATP luminescence, 48 h;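 further: potency means the concentration at half of the fitted maximal effect; 0% = DMSO wells and -100% = cell-free medium wells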
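CellTiter-Glo luminescence after 48 h compound exposure at 37 degrees C of IDH1-knockdown HT-1080 cells in 5% FBS RPMI. %Activity scaled between DMSO wells and cell-free media wells, with curves fitted and assigned curve classes.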
DT40 TDP1 CPT – qHTS for Inhibitors of human tyrosyl-DNA phosphodiesterase 1 (TDP1): qHTS in cells in presence of CPT. chicken DT40 Tdp1-/-;hTDP1 cells + 20 nM CPT, ATP luminescence, 48 h. 12% of 420,000 active. AID 686979, 2013. Potency, µM (doses to about 46.2 µM), without a hit: at the top dose activity change, negative = growth inhibition, actives largely listed as inhibitors; further: potency means the concentration at half of the fitted maximal effect; nearly all actives have a fitted effect of over 55% in size
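Cell growth measured by CellTiter-Glo luminescence after a minimum 48 h, 37 C compound exposure with 20 nM CPT in Tdp1-knockout DT40 cells stably expressing hTDP1, seeded 400/well; qHTS titration format.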
* marks the source's active call; other numbers are inactive results; ? = inconclusive; nt = no result shown; [ ] = another dose, or the depositor's remark. Hits are enriched below; roughly 19% of the tested compounds scored in any of these assays. Unless noted, the call rests on the fitted dose curve; in most records, active means well fitted curve in the direction sought with a large enough effect; inconclusive means small, poorly fitted or top-dose-only effect, or another doubt; inactive means no such curve, though single readings can be large; an effect the other way counts as inactive or inconclusive. Unless noted, on the % scale 0 is the no-effect control and ±100 the full control effect.

SMILES	IL-1B inflam inh	TDP1 cell noCPT	HT1080NT lethal	HT1080 IDH1KD tx	DT40 TDP1 CPT
CC(C)(C)C(=O)COC(=O)C1CC(=O)N(c2ccccc2)C1 (configuration not stated)	1	-15%	-3%	-4%	-11%
COC(=O)[C@@H]1CCCN1C(=O)CCc1nnc(CCc2c[nH]c3ccccc23)o1	-105*	?	-15%	-4%	?
COc1ccc(/C=C/C(=O)Nc2ccc(S(=O)(=O)N3CCOCC3)cc2)c(OC)c1	-13	18µM*	-12%	-1%	?
COc1ccc(CCNC(=O)c2ccc(CS(=O)(=O)Cc3cccc(C)c3)o2)cc1OC	-10	12µM*	3%	-10%	21µM*
COc1ccc(-c2noc(CNC(=O)c3ccoc3C)n2)cc1OC	20	2%	-13%	1%	-3%
O=C(NCc1ccc(F)cc1)C1CCCN1S(=O)(=O)c1cccc2nsnc12 (configuration not stated)	-3	1%	6%	-2%	4%
CCCCn1c(SCC(=O)Nc2nnc(C(C)C)s2)nc2c1c(=O)n(C)c(=O)n2C	28	18µM*	9%	9%	18µM*
CCC(C)[C@H](NC(=O)N1CCCCC1)C(=O)OC (some centres not stated)	11	-14%	16%	16%	1%
CCc1cc(C(=O)NCC2Cc3cc(-c4ccccc4C(C)=O)ccc3O2)no1 (configuration not stated)	nt	?	nt	nt	-10%[9.04 µM]
NC1=C(Cl)C(=O)c2ccc(S(N)(=O)=O)cc2C1=O	-98*	0.46µM*	8.2µM*	6.5µM*	0.41µM*
O=C(COC(=O)c1ccc(O)cc1O)Nc1nnc(-c2ccccc2)o1	12	5%	4%	3%	-6%
CCOc1cc2sc(N3CCC(C(=O)Nc4ccc(C)cc4)CC3)nc2cc1Br	nt	-13%	nt	nt	-16%
COc1cc(/C=C/C(=O)N2C(=O)c3cccc(N)c3C2=O)cc(OC)c1OC	-20	29µM*	-9%	-8%	5.8µM*
O=C(C1=C[C@@H](c2coc3ccccc3c2=O)C[C@@H](OCc2ccc(CO)cc2)O1)N1CCCCCCC1	-19	?	10%	7%	12µM*
N#CCSc1nnc(Cc2cccc3ccccc23)n1C1CCCCC1	-65*	-20%	-10%	-13%	-25%
CSc1ccc(/C=C/c2nc3ccccc3n2S(=O)(=O)c2cccc(Cl)c2)cc1	nt	10µM*	nt	nt	13µM*
Cc1cccc(C)c1NC(=O)CNC(=O)c1cccnc1	27	15%	6%	8%	-3%
COc1cc(C#Cc2c(-c3ccccc3)n(C)c3ccccc23)cc(OC)c1	13	?	-5%	0%	?
NNC(=O)CN1CCCc2ccccc21	2	-8%	-7%	0%	-5%
COc1cc(-c2nc(Cn3nnc(C(=O)Nc4ccccc4)c3C)c(C)o2)cc(OC)c1OC	nt	26µM*	nt	nt	?
CN(C)c1ccc(CC(=O)N2CCCC(c3cc(C(=O)Nc4ccc(F)c(Cl)c4)no3)C2)cc1 (configuration not stated)	-1	23µM*	-25%	?	16µM*
CC(C)(C)[C@@H]1C=C(C(=O)O)[C@H](c2ccc(Cl)cc2)N1S(=O)(=O)c1ccccc1	45	8%	-5%	1%	-1%
COc1ccccc1C/C(N)=N/OC(=O)/C=C/c1ccccc1	-56*	-4%	?	?	?
Cc1ccc(C(=O)NCCNS(C)(=O)=O)cc1	0	13%	5%	5%	-26%
O=C(CCc1nc2ccccc2c(=O)[nH]1)NCCN1C(=O)S/C(=C\c2ccc(Cl)cc2Cl)C1=O	17	4.6µM*	-29%	?	8.2µM*
O=c1oc2ccccc2c(N2CCCC2)c1[N+](=O)[O-]	-4	-30%	13%	0%	-18%

Source: PubChem BioAssay (National Center for Advancing Translational Sciences (NCATS))
